Compound activity as filed in PubChem.
Sampled rows, rich in hits. Any-hit rate of the full collection: about 1.6%.
KCNQ2 inh: rat KCNQ2 potassium channel inhibitors, primary screen, cell-based, CHO-K1, FluxOR thallium flux, B-score; Potassium voltage-gated channel subfamily KQT member 2 (Rattus norvegicus), O88943; 20 min; stronger effect = lower value; B-score at 10 µM; 310,000 compounds, 1.1% hits; AID 2156, 2009;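 active = fluorescence ratio B-score at most minus 3 library SDs, with starting brightness B-score within 2 library SDs, cut at about -5.5 in these data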
KCNQ2 enhance: potentiators of rat KCNQ2 potassium channel | Potassium voltage-gated channel subfamily KQT member 2 (Rattus norvegicus), O88943 | CHO-K1 KCNQ2, FluxOR thallium flux fluorescence; stronger effect = higher value | B-score at 10 µM | 310,000 compounds, 0.54% hits;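 active = fluorescence ratio B-score at least 3 SD of library B-scores, with initial fluorescence B-score within 3 of them, cut at about 5.3 in these data; same plate scores as AID 2156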;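 also: B-score of peak minus minimum over baseline fluorescence ratio after K+ and Tl+ stimulus; positive B-score means potentiation of KCNQ2 with more thallium influx and brighter signal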
Kir21 conf inh: mouse Kir2.1 channel blockers, retest, confirmation, cell-based, FluxOR thallium flux, duplicate; Kir2.1-expressing cells, FluxOR thallium flux fluorescence; stronger effect = lower value; shares compounds with KCNQ2 enhance; Tl flux remaining, % of negative control (stronger effect = lower value), % at 10 µM; 2,300 compounds, 41% hits;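 active = Primary-screen hit whose thallium flux fell at least 3 control SD below untreated wells in both duplicates, with normal baseline fluorescence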;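 also: 0% = blank wells without stimulus and 100% = stimulated no-compound controls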
HEK293 ctr: parental HEK293 activity in Kir2.1 inhibitor counter-screen; shares compounds with KCNQ2 enhance; parental HEK293 cells, FluxOR thallium flux fluorescence; 0% = unstimulated blank wells; FluxOR signal as % of negative control (100 = no effect), % at 10 µM; 2,300 compounds, 19% hits;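 active = dye signal at least 3 control SD above or below untreated wells in both duplicates, raw fluorescence within 3, either direction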;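 also: percent is based on the flux ratio of peak minus minimum fluorescence over baseline F0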
CHO-K1 Tl ctr: nonspecific thallium flux increase in parental CHO-K1, confirmation, counter-screen for KCNQ2 potentiator project, cell-based, FluxOR thallium flux, duplicate | shares compounds with KCNQ2 enhance | parental CHO-K1 cells, FluxOR thallium flux fluorescence; zero = vehicle mean+3SD, 100% = vehicle-minus-blank window | activity increase over 3SD of controls, % at 10 µM | 1,200 compounds, 43% hits | AID 2282, 2010;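 active = signal rise of at least 3 SD above the untreated control mean, in both duplicate wells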;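 also: counter screen of KCNQ2 potentiator hits so any rise reflects channel-independent effects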
KCNQ1 pot spec: human KCNQ1 channel potentiation off-target, confirmation, selectivity assay for KCNQ2 potentiator project, cell-based, CHO, FluxOR thallium flux; CHO KCNQ1 stable, FluxOR thallium flux fluorescence; beyond 3SD, as % of vehicle-control signal; shares compounds with KCNQ2 enhance; 1,200 compounds, 28% hits; activation over 3SD threshold, % at 10 µM;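 active = fluorescence ratio rise of at least 3 SD of vehicle wells above their mean, in both replicate wells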;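 also: 0% = vehicle mean plus 3 SD and 100% = vehicle minus unstimulated blank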
Target sequence (P51787 whole entry, looked up): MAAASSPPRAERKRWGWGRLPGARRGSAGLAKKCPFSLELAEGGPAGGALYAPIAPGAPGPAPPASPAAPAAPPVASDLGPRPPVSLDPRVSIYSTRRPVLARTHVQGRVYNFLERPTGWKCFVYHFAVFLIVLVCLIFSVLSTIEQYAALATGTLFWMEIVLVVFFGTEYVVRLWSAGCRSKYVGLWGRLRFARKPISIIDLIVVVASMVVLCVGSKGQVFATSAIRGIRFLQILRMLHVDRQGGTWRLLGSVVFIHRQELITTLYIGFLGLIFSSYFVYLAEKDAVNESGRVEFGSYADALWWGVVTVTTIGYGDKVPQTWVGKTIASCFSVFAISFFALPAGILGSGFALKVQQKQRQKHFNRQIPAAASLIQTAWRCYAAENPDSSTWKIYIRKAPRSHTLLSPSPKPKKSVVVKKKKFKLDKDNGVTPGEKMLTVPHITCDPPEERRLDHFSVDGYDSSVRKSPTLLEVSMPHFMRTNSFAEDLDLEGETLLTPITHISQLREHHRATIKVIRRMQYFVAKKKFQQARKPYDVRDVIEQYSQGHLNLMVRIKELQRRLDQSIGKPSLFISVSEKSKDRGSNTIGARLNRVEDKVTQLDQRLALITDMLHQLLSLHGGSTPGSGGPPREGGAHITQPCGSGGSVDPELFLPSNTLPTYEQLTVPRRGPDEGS
KCNQ2 pot conf: rat KCNQ2 channel potentiators, confirmation, cell-based, CHO, FluxOR thallium flux, duplicate | shares compounds with KCNQ2 enhance | CHO-KCNQ2 cells, FluxOR thallium flux fluorescence | potentiation, less the hit threshold, % at 10 µM | 1,200 compounds, 68% hits;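 active = fluorescence ratio rising 3 SD or more over the vehicle control mean in both replicates, plus primary screen hit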;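 also: peak minus minimum thallium fluorescence divided by baseline after K/Tl stimulus; 0% = vehicle mean plus 3 SD and 100% = vehicle minus unstimulated blank difference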
Kir21 spec: mouse Kir2.1 channel activation off-target, confirmation, selectivity assay for KCNQ2 potentiator project, cell-based, HEK293, FluxOR thallium flux | shares compounds with KCNQ2 enhance | HEK293 Kir2.1, FluxOR thallium flux fluorescence | activity over 3SD threshold, % at 10 µM | 1,200 compounds, 2% hits | AID 2345, 2010;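 active = fluorescence ratio rise of at least 3 SD above the vehicle-control mean, seen in both replicates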;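 also: 0% = vehicle mean plus 3 SD and 100% = vehicle minus no-stimulus blank window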
KCNQ2 W236L MoA: potentiators of retigabine-insensitive KCNQ2 W236L, mechanism study for KCNQ2 potentiator project, cell-based, rat KCNQ2 W236L, CHO, automated patch clamp; shares compounds with KCNQ2 enhance; automated patch clamp current; current increase over 3SD of negative controls (%), stronger effect = higher value, % at 25 µM; 940 compounds, 10% hits;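 active = current increase at least 3 SD of the untreated controls above them in both duplicate recordings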
* hit, by the source's call; i = inactive; . = no result given.

SMILES | KCNQ2 inh | KCNQ2 enhance | Kir21 conf inh | HEK293 ctr | others
COC(=O)C1=CN(Cc2ccccc2)C=C(C(=O)OC)C1c1cc(F)ccc1F | i | . | . | .
CCOC(=O)c1c(NC(=O)CCNCc2ccco2)sc2c1CCC2 | i | . | 28.0%* | i
C=CCn1c(SCc2ccccc2C#N)nnc1-c1cc(Br)ccc1O | i | . | i | i
Cc1ccc(S(=O)(=O)NNC(=O)Nc2ccccc2F)c(C)c1 | i | 0.72 | . | .
CCN(CC)C(=O)Cn1c(=O)n(CC(=O)N2CCCCC2)c(=O)c2sccc21 | i | . | . | .
O=[N+]([O-])c1cccc(S(=O)(=O)Nc2nc3ccccc3nc2Nc2cccc(S(=O)(=O)N3CCCCC3)c2)c1 | i | 8.22* | i | i | CHO-K1 Tl ctr=-13.2;KCNQ1 pot spec=16.9*;KCNQ2 pot conf=-26.4;Kir21 spec=-39.0
CCN(CC)CCCCN1c2ccccc2Sc2ccccc21 | i | . | 44.0%* | i
COc1cccc(OCC(O)CN2CCc3ccccc3C2)c1 (stereo not given) | i | 0.35 | . | .
COc1ccccc1N=Cc1c(C)[nH]n(-c2ccc(C)cc2C)c1=O | i | . | . | .
N#Cc1ccc(OCC(=O)N/N=C/C2CC=CCC2)cc1 (stereo not given) | i | 0.07 | . | .
CCCN(CCC)S(=O)(=O)c1cc2c3c(c1)CCN3C(=O)CC2 | i | . | . | .
CC(C)(C)c1nc2c(Br)cc(Br)cc2c(=O)o1 | i | . | . | .
c1ccc(-c2nc3c(ccc4ccccc43)[nH]2)nc1 | i | 8.38* | i | i | CHO-K1 Tl ctr=30.8*;KCNQ1 pot spec=6.1*;KCNQ2 pot conf=46.8*;Kir21 spec=-27.4;KCNQ2 W236L MoA=i
CCOC(=O)N1CCN(C(=O)CN(C)S(=O)(=O)c2ccc(OCC)cc2)CC1 | i | 0.65 | . | .
COc1ccccc1CCNC(=O)c1nccnc1C(=O)O | i | 0.77 | . | .
COC(=O)c1ccc(CN2CCCC(CO)(Cc3ccc(F)cc3F)C2)cc1 (stereo not given) | i | . | . | .
COc1ccc(OC(C)C(=O)NCCC2=CCCCC2)cc1 (stereo not given) | i | . | 48.0%* | i
O=C(CNC(=O)c1ccccc1F)N/N=C/c1ccc2c(c1)OCO2 | i | 0.48 | . | .
Nc1c(-c2ccccc2Cl)cnn1-c1cccc([N+](=O)[O-])c1 | i | 5.35* | i | 127.0%* | CHO-K1 Tl ctr=-19.6;KCNQ1 pot spec=-33.1;KCNQ2 pot conf=2.3*;Kir21 spec=-25.1;KCNQ2 W236L MoA=i
C=CCn1c(=S)[nH]c2scc(-c3ccc(C)o3)c2c1=O | i | 15.6* | i | 384.5%* | CHO-K1 Tl ctr=4.1*;KCNQ1 pot spec=-12.7;KCNQ2 pot conf=46.5*;Kir21 spec=-21.0;KCNQ2 W236L MoA=i
O=C(O)Cn1c(=O)c2c3c(sc2n(Cc2ccccc2)c1=O)CCCC3 | i | . | . | .
O=C(CN1CCN(Cc2ccc(Cl)cc2)CC1)N1CCc2ccccc21 | i | 0.49 | 35.0%* | i
O=C(Cc1cccc(F)c1F)NC1CCCN(Cc2ccc(Cl)cc2)C1 (stereo not given) | i | 6.21* | i | 218.5%* | CHO-K1 Tl ctr=115.5*;KCNQ1 pot spec=-15.0;KCNQ2 pot conf=16.5*;Kir21 spec=-50.0;KCNQ2 W236L MoA=i
CC(CC(=O)NCc1ccc(Cl)cc1)c1ccccc1 (stereo not given) | i | 5.91* | i | i | CHO-K1 Tl ctr=-6.6;KCNQ1 pot spec=-23.0;KCNQ2 pot conf=-2.0;Kir21 spec=-48.0;KCNQ2 W236L MoA=i
CCOc1cc(CNCc2ccncc2)cc(Br)c1OCc1ccc(F)cc1 | i | . | i | i
SMILES | KCNQ2 inh | KCNQ2 enhance | Kir21 conf inh | HEK293 ctr | others
O=C(c1ccc(F)cc1)N1CCN(c2ccc([N+](=O)[O-])cc2-n2cccc2)CC1 | i | . | . | .
Cc1ccc(NC(=O)[C@H](Cc2ccccc2)NC(=O)[C@@H]2Cc3ccccc3CN2)c(C)c1 | i | . | . | .
COC(=O)CSc1ccccc1C(=O)OC | i | . | . | .
Cc1ccccc1-n1c(-c2ccc(=O)[nH]n2)n[nH]c1=S | i | 1.89 | . | .
CC(C)c1nc(SCC(=O)N2CCCC2)c2c(=O)n(C)c(=O)n(C)c2n1 | i | 3.79 | . | .
Cc1c(CCO)c(=O)[nH]n1S(=O)(=O)c1ccc(F)cc1 | i | . | . | .
CCOc1ccccc1C(=O)OCC(=O)Nc1nnc(-c2ccccc2)o1 | i | 5.47* | i | 145.0%* | CHO-K1 Tl ctr=23.3*;KCNQ1 pot spec=-5.5;KCNQ2 pot conf=13.9*;Kir21 spec=-17.0;KCNQ2 W236L MoA=i
CCCCOC(=O)c1ccc(NC(=S)NC(=O)c2c(Cl)cnn2CC)cc1 | i | 5.25 | . | .
CCCC(c1nnnn1CS(=O)(=O)c1ccc(C)cc1)N1CCN(c2ccc(F)cc2)CC1 (stereo not given) | i | . | . | .
Oc1ccc2ccccc2c1/C=N/c1nc2c(s1)CCCC2 | i | . | . | .
Oc1c(Br)cc(Br)cc1C=Nc1cccc2ncccc12 | i | 13.8* | i | i | CHO-K1 Tl ctr=-16.6;KCNQ1 pot spec=-17.7;KCNQ2 pot conf=-10.1;Kir21 spec=-22.9;KCNQ2 W236L MoA=i
COc1nc(C)cc(C)c1S(=O)(=O)c1ccc(Cl)cc1 | i | 0.07 | . | .
CCCC(=O)Nc1cc(OC)c(C(=O)OC)cc1Cl | i | . | . | .
CCOC(=O)c1c(NC(=O)c2ccccc2C(=O)O)sc2c1CCC2 | i | 1.7 | . | .
O=C(CCC(=O)N1CCOc2ccccc21)Nc1ccccc1Br | i | 0.54 | . | .
COC(=O)c1c(NC(=O)COC(=O)CC(NC(C)=O)c2ccccc2)sc(C)c1C (stereo not given) | i | . | . | .
CN1CCN(S(=O)(=O)c2cccc(C(=O)Nc3ccccc3N3CCOCC3)c2)CC1 | i | 0.44 | . | .
COc1cc(OC)c(/C=N/NC(=O)c2ccncc2)c(OC)c1 | i | . | . | .
COc1ccc(C=Nc2ccc3[nH]ncc3c2)c(O)c1 | i | . | . | .
